Activity calls are given as the source filed them.

Assay [1] can be described thus: small molecules captured by biotinylated probe aFSTL3 – biochemical, small-molecule microarray, fluorescence 635/667, stem cell growth factor project, primary screen (AID 1064).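 Note: measures binding of the biotinylated anti-FSTL3 antibody to printed compounds.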 Particulars: higher = more signal.
A short description of assay [2]: binders from COS7 lysate, DM2A8 probe, primary screen, torsin A project, cell lysate, small-molecule microarray, fluorescence 635/667 (AID 1065). The conditions noted are these: higher = more signal, COS7 lysate expressing mutant human TOR1A.
A short description of assay [3]: small molecules captured by biotinylated probe aFGF2 – biochemical, small-molecule microarray, fluorescence 635/667, stem cell growth factor project, primary screen (AID 1067).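 Note: measures binding of biotinylated aFGF2 protein to printed compounds on slides; z-score merges feature fluorescence and signal-to-noise across triplicate slides.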 The conditions noted are these: higher = more signal.
Assay [4] is described as follows: small molecules captured by biotinylated probe aFGF10 – biochemical, small-molecule microarray, fluorescence 635/667, stem cell growth factor project, primary screen (AID 1071).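 Note: score merges 667 nm spot intensity and signal to noise from triplicate slides.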 Particulars: higher = more signal.
Assay [5] deals with Neurogenic locus notch homolog protein 2 (Homo sapiens) (UniProt Q04721). The assay is described as follows: small molecules binding Notch2 protein – biochemical, small-molecule microarray, 635 nm fluorescence, stem cell growth factors, primary screen (AID 1073). Particulars: higher = more signal.
The target in assay [6] is Pro-neuregulin-1, membrane-bound isoform (Homo sapiens) (UniProt Q02297). Put plainly: small molecules binding neuregulin-1 protein – biochemical, small-molecule microarray, fluorescence 635/667, psychiatric disease protein project, primary screen (AID 1075).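 Note: score combines 667 nm spot fluorescence with signal to noise.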 The conditions noted are these: NRG1 binding, 635 nm fluorescence, higher = more signal.
Assay [7] relates to Neuregulin-1 EGF-like domain. Put plainly: small molecules binding NRG1 EGF domain – biochemical, small-molecule microarray, 635 nm fluorescence, primary screen (AID 1081).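 Note: binding of the protein to compounds printed on small-molecule microarray slides.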 The conditions noted are these: higher = more signal.
The nature of assay [8]: FRG1 expression reporter modulators in myotubes – cell-based, C2C12 myotubes, firefly/Renilla luciferase, luminescence, FRG1 inhibition for FSHD, primary screen (AID 1084). Particulars: FRG1 promoter luciferase, higher = more signal, called active from +8 up or from −8 down.
A short description of assay [9]: small molecules captured by biotinylated probe aFST – biochemical, small-molecule microarray, fluorescence 635/667, stem cell growth factor project, primary screen (AID 1086).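 Note: score merges 667 nm fluorescence with signal-to-noise of each printed compound spot.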 The conditions noted are these: higher = more signal.
A short description of assay [10]: binders of probe aHhip on microarray, primary screen, stem cell growth factor project, biochemical, small-molecule microarray, fluorescence 635/667 (AID 1087).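 Note: score merges spot fluorescence at 667nm with spot signal to noise ratio.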 The conditions noted are these: higher = more signal.
In assay [11] the test system is PRMT1 (protein arginine N-methyltransferase 1). Put plainly: small molecules binding arginine methyltransferase PRMT1 – biochemical, small-molecule microarray, 635 nm fluorescence, primary screen (AID 1088).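 Note: binding of Prmt1 protein to compounds spotted on small-molecule microarray slides.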 The conditions noted are these: higher = more signal.
Assay [12] in a line: growth effects on S. cerevisiae YJM789 – YJM789 clinical isolate, OD600, 24 h, basal, primary screen (AID 1089).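 Note: growth of clinical yeast isolate S. cerevisiae YJM 789 seeded 1000 cells per well; test concentration not given here.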 Particulars: higher = more signal, called active from +8 up or from −8 down.
A short description of assay [13]: S. pombe growth modifiers, basal conditions – strain 972, OD600, 24 h, no modulator, primary screen (AID 1090).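 Note: basal condition with compound alone and no growth modifier present; test concentration not given here.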 Particulars: S. pombe 972 growth, higher = more signal, called active from +8 up or from −8 down.
Assay [14] is described as follows: budding yeast growth modifiers under rapamycin – strain BY4716, OD600, 96 h, primary screen (AID 1091). Note: test concentration not given here. Particulars: S. cerevisiae BY4716 + rapamycin, higher = more signal, called active from +8 up or from −8 down.
Assay [15] concerns the target Torsin-1A-interacting protein 2 (Homo sapiens) (UniProt Q8NFQ8). The assay is described as follows: small molecules binding lysate-expressed LULL1 – cell lysate, human LULL1 lysate, 635/667 nm fluorescence, primary screen (AID 1092).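 Note: probe is lysate of COS7 cells overexpressing human LULL1; score merges per-feature 667 nm fluorescence with signal-to-noise.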 Particulars: small-molecule microarray, hLULL1 lysate binding, 635 nm fluorescence; higher = more signal.
Assay [16] is described as follows: optical density change of DRC41 E. coli – strain DRC41, OD650, 24 h, E. coli filamentation project, primary screen (AID 1093).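 Note: MC1000 strain lacking acrAB efflux and sulA so SOS filamentation is blocked; test concentration not given here.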 Particulars: E. coli DRC41 growth, higher = more signal, called active from +8 up or from −8 down.
The nature of assay [17]: probe aLefty2 binding to arrayed compounds – biochemical, biotinylated probe, 635/667 nm fluorescence, primary screen (AID 1094).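 Note: score merges spot fluorescence near 667 nm with spot signal-to-noise ratio.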 Particulars: small-molecule microarray, higher = more signal.
The subject of assay [18] is Noggin (protein binding on small-molecule microarray). Put plainly: small molecules binding Noggin protein – biochemical, 635/667 nm fluorescence, primary screen (AID 1095).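 Note: score merges 667 nm feature fluorescence with signal to noise over triplicate slides.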 Particulars: 635 nm fluorescence, higher = more signal.
Assay [19] addresses Neurogenic locus notch homolog protein 3 (Homo sapiens) (UniProt Q9UM47). The assay is described as follows: small molecules binding NOTCH3 protein – biochemical, 635/667 nm fluorescence, primary screen (AID 1096). The conditions noted are these: small-molecule microarray, 635 nm fluorescence, higher = more signal.
The nature of assay [20]: probe aEGFR binding to arrayed compounds – biochemical, biotinylated probe, 635/667 nm fluorescence, primary screen (AID 1097).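 Note: probe is a biotinylated anti-EGFR antibody binding compounds printed on slides; score combines fluorescence near 667 nm and signal to noise of each spot.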 Particulars: small-molecule microarray, higher = more signal.

Sequence of Torsin-1A-interacting protein 2 (Homo sapiens) (Q8NFQ8 whole entry, looked up): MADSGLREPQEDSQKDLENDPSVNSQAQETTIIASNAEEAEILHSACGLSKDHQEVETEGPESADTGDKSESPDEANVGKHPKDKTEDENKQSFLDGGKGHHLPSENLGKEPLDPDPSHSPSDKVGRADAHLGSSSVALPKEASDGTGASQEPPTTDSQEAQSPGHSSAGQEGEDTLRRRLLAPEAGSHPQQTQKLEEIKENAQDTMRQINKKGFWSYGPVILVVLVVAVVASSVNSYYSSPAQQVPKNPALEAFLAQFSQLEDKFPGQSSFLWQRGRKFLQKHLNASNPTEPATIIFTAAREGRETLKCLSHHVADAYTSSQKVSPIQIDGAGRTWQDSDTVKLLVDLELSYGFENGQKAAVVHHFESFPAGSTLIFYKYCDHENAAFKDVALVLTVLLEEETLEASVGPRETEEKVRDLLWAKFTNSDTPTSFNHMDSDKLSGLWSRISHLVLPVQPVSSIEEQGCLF
Sequence of Pro-neuregulin-1, membrane-bound isoform (Homo sapiens) (Q02297 whole entry, looked up, the tested form may be a part, canonical isoform): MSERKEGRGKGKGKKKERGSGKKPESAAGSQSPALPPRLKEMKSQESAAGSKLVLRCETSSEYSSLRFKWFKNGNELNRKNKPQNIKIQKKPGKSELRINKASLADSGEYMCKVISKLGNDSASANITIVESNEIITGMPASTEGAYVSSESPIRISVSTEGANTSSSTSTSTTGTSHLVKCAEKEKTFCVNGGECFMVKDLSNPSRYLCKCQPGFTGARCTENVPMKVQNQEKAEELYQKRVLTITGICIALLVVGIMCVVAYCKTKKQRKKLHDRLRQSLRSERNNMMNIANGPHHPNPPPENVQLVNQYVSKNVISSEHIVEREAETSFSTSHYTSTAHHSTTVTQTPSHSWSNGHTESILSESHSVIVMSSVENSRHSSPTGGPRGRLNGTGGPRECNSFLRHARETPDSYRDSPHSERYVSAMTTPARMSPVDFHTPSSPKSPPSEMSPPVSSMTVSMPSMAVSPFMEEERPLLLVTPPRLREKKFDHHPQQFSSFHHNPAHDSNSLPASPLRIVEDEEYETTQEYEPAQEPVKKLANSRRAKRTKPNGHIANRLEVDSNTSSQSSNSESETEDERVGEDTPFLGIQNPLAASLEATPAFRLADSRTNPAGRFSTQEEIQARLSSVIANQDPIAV
Sequence of Neurogenic locus notch homolog protein 3 (Homo sapiens) (Q9UM47 whole entry, looked up): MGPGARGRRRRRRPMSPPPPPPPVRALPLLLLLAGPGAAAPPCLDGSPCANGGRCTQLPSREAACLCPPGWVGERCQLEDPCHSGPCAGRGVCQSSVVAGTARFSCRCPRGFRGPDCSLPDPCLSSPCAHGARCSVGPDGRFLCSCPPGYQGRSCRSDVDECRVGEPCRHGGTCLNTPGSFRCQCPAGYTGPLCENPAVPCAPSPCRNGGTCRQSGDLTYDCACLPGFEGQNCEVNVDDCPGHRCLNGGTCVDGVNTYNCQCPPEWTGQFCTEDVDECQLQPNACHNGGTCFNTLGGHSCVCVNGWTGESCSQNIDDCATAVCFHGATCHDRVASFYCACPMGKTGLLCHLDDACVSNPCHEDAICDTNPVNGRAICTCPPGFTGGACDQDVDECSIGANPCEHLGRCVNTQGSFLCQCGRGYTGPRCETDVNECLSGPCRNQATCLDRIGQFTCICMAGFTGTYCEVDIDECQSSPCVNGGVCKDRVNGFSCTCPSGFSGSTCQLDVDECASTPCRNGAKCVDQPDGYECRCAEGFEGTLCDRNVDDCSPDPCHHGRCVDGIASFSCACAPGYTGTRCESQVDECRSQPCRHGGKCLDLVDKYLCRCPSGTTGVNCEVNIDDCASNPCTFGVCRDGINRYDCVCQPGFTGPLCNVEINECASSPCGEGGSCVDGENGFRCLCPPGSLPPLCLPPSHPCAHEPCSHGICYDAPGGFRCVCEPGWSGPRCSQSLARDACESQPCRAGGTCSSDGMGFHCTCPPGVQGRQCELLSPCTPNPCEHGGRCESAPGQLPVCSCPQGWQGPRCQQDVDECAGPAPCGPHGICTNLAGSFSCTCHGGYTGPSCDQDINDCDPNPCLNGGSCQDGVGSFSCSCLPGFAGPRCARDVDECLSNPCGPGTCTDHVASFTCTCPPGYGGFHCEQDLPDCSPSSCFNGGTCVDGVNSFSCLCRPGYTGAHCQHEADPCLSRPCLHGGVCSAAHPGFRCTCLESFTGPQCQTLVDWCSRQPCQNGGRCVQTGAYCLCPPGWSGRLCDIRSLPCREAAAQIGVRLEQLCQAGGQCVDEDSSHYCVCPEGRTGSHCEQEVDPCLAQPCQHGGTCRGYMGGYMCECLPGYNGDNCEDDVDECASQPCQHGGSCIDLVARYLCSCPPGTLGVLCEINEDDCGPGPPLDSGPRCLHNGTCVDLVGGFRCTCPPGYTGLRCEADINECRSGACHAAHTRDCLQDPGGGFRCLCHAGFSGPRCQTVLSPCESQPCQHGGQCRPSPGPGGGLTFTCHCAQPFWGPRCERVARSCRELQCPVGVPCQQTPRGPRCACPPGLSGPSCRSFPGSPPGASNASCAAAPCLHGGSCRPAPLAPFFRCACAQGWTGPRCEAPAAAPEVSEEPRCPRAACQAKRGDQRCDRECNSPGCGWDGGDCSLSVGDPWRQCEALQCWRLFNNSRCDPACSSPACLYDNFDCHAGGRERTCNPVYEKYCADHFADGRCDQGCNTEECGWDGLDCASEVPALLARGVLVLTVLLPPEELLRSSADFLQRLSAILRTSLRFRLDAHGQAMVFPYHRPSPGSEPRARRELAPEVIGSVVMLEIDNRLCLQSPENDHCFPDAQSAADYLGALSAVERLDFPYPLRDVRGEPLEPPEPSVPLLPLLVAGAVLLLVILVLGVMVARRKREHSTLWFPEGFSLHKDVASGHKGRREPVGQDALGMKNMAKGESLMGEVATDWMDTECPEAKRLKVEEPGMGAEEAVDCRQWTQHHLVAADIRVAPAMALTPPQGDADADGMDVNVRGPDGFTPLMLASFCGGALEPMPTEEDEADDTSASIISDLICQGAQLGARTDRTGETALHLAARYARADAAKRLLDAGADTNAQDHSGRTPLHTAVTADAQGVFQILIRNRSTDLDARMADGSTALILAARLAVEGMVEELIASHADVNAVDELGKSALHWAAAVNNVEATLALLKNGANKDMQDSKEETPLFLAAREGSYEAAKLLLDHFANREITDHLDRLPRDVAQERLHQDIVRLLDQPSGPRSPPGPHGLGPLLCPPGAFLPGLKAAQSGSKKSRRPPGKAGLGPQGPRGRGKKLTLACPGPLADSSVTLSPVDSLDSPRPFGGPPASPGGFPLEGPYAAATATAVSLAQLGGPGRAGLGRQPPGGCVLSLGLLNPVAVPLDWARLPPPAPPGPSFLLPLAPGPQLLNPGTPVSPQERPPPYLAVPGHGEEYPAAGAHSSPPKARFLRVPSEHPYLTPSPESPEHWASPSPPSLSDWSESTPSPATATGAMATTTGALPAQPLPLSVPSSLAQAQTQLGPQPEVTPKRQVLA

As for `COc1ccc([Si](C)(C)[C@@H]2[C@@H](CCn3cc([C@H](O)c4ccccc4)nn3)O[C@]3(C(=O)N(Cc4cccc(N5CCOC5=O)c4)c4ccccc43)[C@H]2C)cc1`, the composite z-score in assay [1] is 0.752; in [2] it was -0.268; in assay [3] it was -0.152; in [4], -0.368; in assay [5] it was -1.11; in [6] it was 0.0895. In addition, the composite z-score in assay [7] was -0.0072; in assay [9], -0.64; in assay [10] it was -0.236; in assay [11] it was -0.217; in [15] it was 0.697; in assay [17], -0.117. Further, the composite z-score is -0.89 in assay [18], -1.29 in assay [19] and -0.278 in assay [20]. Further, the z-score was 1.34 (inactive) in assay [8]; 1.56 (inactive) in assay [12]; 1.45 (inactive) in assay [13]; 3.61 (inactive) in assay [14]; 0.894 (inactive) in assay [16].
As to `[N-]=[N+]=Nc1ccccc1[C@H]1OC(c2ccc(OCCCO)cc2)=N[C@@]1(CCS(=O)(=O)c1ccccc1)C(=O)O`, the composite z-score was 1.13 in assay [1]; 0.298 in [2]; 0.051 in assay [3]; 0.0993 in assay [4]; 0.402 in assay [5]; 0.826 in assay [6]. Moreover, the composite z-score is 0.67 in assay [7]; 0.697 in assay [9]; -0.189 in [10]; 0.164 in [11]; 3.2 in [15]; 0.308 in [17]. Besides, the composite z-score in assay [18] was -0.688; in [19] it was -0.0883; in [20], -0.179. The z-score is 3.83 (inactive) in assay [8]; -0.775 (inactive) in assay [12]; -3.52 (inactive) in assay [13]; -0.0047 (inactive) in [14]; 1.46 (inactive) in assay [16].
Consider `CC1=C2[C@@H](CCc3ccccc3)OB(O)C[C@@H]2n2c(=O)n(-c3ccccc3)c(=O)n2C1`, for which the composite z-score was -0.388 in [1]; -0.214 in assay [2]; -0.132 in assay [3]; 0.203 in assay [4]; 0.889 in [5]; 0.537 in assay [6]. For the same compound, the composite z-score in assay [7] is 1.04; in assay [9], 0.156; in assay [10], -0.34; in assay [11] it was 1.02; in assay [15] it was 0.902; in [17], -0.179. The composite z-score in [18] was 0.416; in assay [19], 0.666; in assay [20], -0.111. The z-score was -2.85 (inactive) in assay [8]; -0.237 (inactive) in assay [12]; -1.51 (inactive) in assay [13]; -0.535 (inactive) in assay [14]; -0.296 (inactive) in [16].
Turning to `C=CCNC(=O)[C@@H]1[C@H]2C(=O)O[C@H](c3ccccc3)[C@H](c3ccccc3)N2[C@H](c2ccc(OCCO)cc2)[C@@]12C(=O)Nc1ccccc12`, the composite z-score in assay [1] is 0.511; in assay [2], 0.0949; in [3], -0.116; in [4], 0.405; in [5], 0.117; in [6], 1.51. The composite z-score in assay [7] is 1.23; in assay [9] it was 0.627; in assay [10], -0.513; in [11] it was 1.55; in assay [15], 2.46; in assay [17], -0.175. Also, the composite z-score in [18] was 1.28; in assay [19], 1.09; in assay [20], -0.197. Further, the z-score in assay [8] is -1.05 (inactive); in assay [12] it was -1.2 (inactive); in assay [13] it was 0.406 (inactive); in assay [14] it was 2.21 (inactive); in [16] it was 0.462 (inactive).
As to `CC(=O)NCCCC[C@@H]1NC(=O)[C@@H]2C[C@H](C(=O)NCCCCN(C)C)[C@H](c3ccc(O)cc3)N2C1=O`, the composite z-score in assay [1] was 0.641; in assay [2], -0.241; in assay [3], -0.168; in assay [4], -0.971; in [5], -1.09; in [6], -0.463. The composite z-score in assay [7] is 0.939; in assay [9], -0.0292; in [10], 0.0373; in assay [11], -0.0942; in assay [15] it was 1.65; in assay [17] it was -0.0906. The composite z-score in assay [18] is -0.126; in assay [19] it was -0.322; in assay [20] it was -0.109. In addition, the z-score in [8] was -0.816 (inactive); in [12], -0.442 (inactive); in assay [13] it was 0.169 (inactive); in assay [14], -0.687 (inactive); in [16] it was 1.14 (inactive).
As to `COc1ccc(CCNC(=O)[C@@]2(c3ccc([N+](=O)[O-])cc3)CC(=O)N(CC34CC5CC(CC(C5)C3)C4)[C@@H]2c2ccc(CO)cc2)cc1`, the composite z-score was 0.281 in [1]; 0.441 in assay [2]; -0.0039 in [3]; 0.268 in assay [4]; 1.14 in assay [5]; 1.22 in assay [6]. The composite z-score in [7] was determined as 1.15; in [9], 0.298; in [10], 0.0848; in assay [11] it was 1.37; in assay [15], 2.11; in assay [17], 0.257. The composite z-score worked out at 0.71 in [18], 1.16 in assay [19] and 0.544 in assay [20]. Moreover, the z-score in assay [8] is -0.0918 (inactive); in assay [12] it was 0.719 (inactive); in [13], -0.063 (inactive); in assay [14], 6.65 (inactive); in assay [16] it was -0.108 (inactive).
Regarding `COc1cc(CO)ccc1OC(C)=O`, the composite z-score in [1] is -0.651; in assay [2] it was 0.336; in [3], -0.0279; in assay [4] it was 0.28; in assay [5], 0.382; in [6] it was 0.34. The composite z-score was 0.707 in [7]; 0.195 in [9]; 0.122 in assay [10]; 0.657 in [11]; 0.0135 in [15]; -0.332 in assay [17]. Further, the composite z-score was 0.601 in assay [18], 0.317 in assay [19] and -0.112 in assay [20]. The z-score in assay [8] was -0.847 (inactive); in [12] it was -2.07 (inactive); in [13], -1.44 (inactive); in assay [14], -0.377 (inactive); in assay [16] it was 1.14 (inactive).
As for `CCCCCN1CC=CC23O[C@@H]4C=CCOC(=O)[C@@H]4[C@H]2C(=O)N(CCCO)[C@@H]3C1=O` (stereo not given in full), the composite z-score is -0.295 in assay [1]; 0.777 in assay [2]; -0.195 in [3]; -0.549 in assay [4]; -0.661 in assay [5]; 2.05 in assay [6]. Moreover, the composite z-score is 1.27 in [7]; -0.643 in [9]; -0.236 in assay [10]; 1.55 in assay [11]; 3.5 in assay [15]; -0.221 in assay [17]. Further, the composite z-score in [18] is 0.243; in assay [19], 0.0152; in assay [20] it was -0.185. The z-score in assay [8] was -0.482 (inactive); in [12], 0.811 (inactive); in [13], -0.717 (inactive); in assay [14], -1.05 (inactive); in [16], 3.09 (inactive).
On to `COc1ccc(C#Cc2ccc3c(c2)[C@]2(C(=O)N3)[C@H](C(=O)NC[C@H](O)c3ccccc3)[C@H]3C(=O)O[C@H](c4ccccc4)[C@H](c4ccccc4)N3[C@@H]2c2ccc(OCCO)cc2)cc1`, for which the composite z-score is -0.547 in [1]; 0.637 in [2]; -0.0005 in assay [3]; 0.6 in [4]; 0.975 in [5]; 1.07 in [6]. Besides, the composite z-score in assay [7] was 1.19; in [9] it was 0.0324; in assay [10], -0.32; in assay [11] it was 1.49; in assay [15], 2.96; in assay [17], -0.22. The figures for the composite z-score in assay [18], in assay [19] and in assay [20] were 1.52, 1.09 and -0.0746, respectively. Moreover, the z-score in assay [8] is 0.943 (inactive); in assay [12], 2.85 (inactive); in assay [13], 1.64 (inactive); in assay [14], 4.35 (inactive); in assay [16] it was -0.508 (inactive).

The values are drawn from PubChem BioAssay.
